A selection: hits, their analogues and other compounds. The true share with any hit is near 3.1%.
D3 ag = D3 dopamine receptor (human) agonism; P35462; D3R DiscoveRx beta-arrestin cells, luminescence, 90 min; max activation, %; 410,000 compounds, 0.58% hits; AID 652048; in the data active = max activation above about 30%
Target sequence (P35462 whole entry, looked up): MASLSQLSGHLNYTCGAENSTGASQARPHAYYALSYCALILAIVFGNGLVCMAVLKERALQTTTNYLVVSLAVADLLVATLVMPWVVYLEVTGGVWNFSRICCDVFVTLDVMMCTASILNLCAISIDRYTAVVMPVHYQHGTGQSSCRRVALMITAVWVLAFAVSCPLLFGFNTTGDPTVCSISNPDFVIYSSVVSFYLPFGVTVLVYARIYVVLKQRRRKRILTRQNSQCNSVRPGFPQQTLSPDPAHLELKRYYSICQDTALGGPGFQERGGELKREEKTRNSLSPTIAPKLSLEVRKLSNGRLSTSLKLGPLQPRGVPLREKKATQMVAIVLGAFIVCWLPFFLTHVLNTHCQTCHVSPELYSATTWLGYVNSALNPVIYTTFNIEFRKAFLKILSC
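Agonist-mode cell screen: cells plated at 1500/well and incubated overnight at 37 °C, then exposed to library compounds for 90 min at 37 °C. Detection reagent was added for 30–60 min at room temperature, and luminescence was read.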
RGS4 inhibitor = inhibitors of human regulator of G protein signaling 4; 390,000 compounds, 0.039% hits; Transcreener GDP fluorescence polarization, RGS4-accelerated GTP hydrolysis; Potency, µM (top dose mostly 114 µM), actives largely listed as inhibitors; P49798; active = well fitted inhibition curve with a large enough effect; inconclusive = small, poorly fitted or top-dose-only effect; inactive = no such curve, though single readings can be large or run the other way; also: nearly all actives have a fitted effect of over 75% in size
Target sequence (P49798 whole entry, looked up): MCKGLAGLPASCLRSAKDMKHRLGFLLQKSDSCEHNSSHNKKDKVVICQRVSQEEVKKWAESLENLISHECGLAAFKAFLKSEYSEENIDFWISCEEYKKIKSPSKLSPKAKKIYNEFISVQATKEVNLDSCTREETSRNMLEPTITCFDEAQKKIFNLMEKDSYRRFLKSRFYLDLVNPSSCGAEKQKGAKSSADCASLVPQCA
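MLSMR compounds (23 nl, pin-transferred) preincubated 10 min at room temperature with a 500nM (2x) first reagent, then RGS4 at 900nM (2x) plus Transcreener GDP mix added; fluorescence polarization (620/688 nm) read before and after 90 min at 30 °C.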
DRD3 antagonist = antagonists of human D3 dopamine receptor; P35462; D3R cells, DiscoveRx beta-arrestin luminescence, antagonist mode; hits give low values; max response, negative = inhibition, %; AID 652054; 360,000 compounds, 2.5% hits; in the data active = max response below about -50%; inconclusive = no clear call, values can overlap the other calls
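Cells expressing the human receptor were seeded at 1500 cells/well, incubated overnight at 37 degrees C in 5% CO2, then exposed to library compounds with dopamine controls for 90 minutes at 37 degrees C before luminescent detection.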
uPA generation = blocks generation of uPA at the cell surface. 330,000 compounds, 0.31% hits. Potency, µM (doses to about 38.3 µM), usual class: inhibitors. cell surface uPA generation assay, qHTS. AID 540303; active = well fitted inhibition curve with a large enough effect; inconclusive = small, poorly fitted or top-dose-only effect; inactive = no such curve, though single readings can be large or run the other way; tested in mouse RAW 264.7 cells; also: nearly all actives have a fitted effect of over 55% in size
Of the large screens only hits and unclear results are named; the others gave an inactive call.

O=C(CN1CCCC1)NC(c1ccccc1)c1ccccc1	none
CCn1c(SCC(=O)N2CC(C)OC(C)C2)nc2c([nH]c3ccccc32)c1=O (configuration not stated)	none
COc1ccc(NC(=S)Nc2ccc(N)c([N+](=O)[O-])c2)cc1	DRD3 antagonist -82
O=C(NNC1=Nc2ccccc2SC1)c1ccc(Cl)cc1	DRD3 antagonist -73
CO[C@H](C(=O)[C@@H](O)[C@@H](C)O)C1Cc2cc3cc(O[C@H]4C[C@@H](O[C@H]5C[C@@H](O)[C@H](O)[C@@H](C)O5)[C@@H](O)[C@@H](C)O4)c(C)c(O)c3c(O)c2C(=O)[C@H]1O[C@H]1C[C@@H](O[C@H]2C[C@@H](O[C@H]3C[C@](C)(O)[C@H](O)[C@@H](C)O3)[C@H](O)[C@@H](C)O2)[C@H](O)[C@@H](C)O1 (some centres not stated)	none (no result: RGS4 inhibitor, DRD3 antagonist, uPA generation)
COc1ccc2c(c1)c1c(c(=O)n(-c3ccc(OC)c(OC)c3)c(=O)n1Cc1ccccc1F)n2C	none (no result: DRD3 antagonist, uPA generation)
CCOc1ccc(NC(=O)CSc2nc3nc(C)c(Cc4ccccc4)c(C)n3n2)cc1	none (no result: DRD3 antagonist, uPA generation)
CC(=O)c1cccc(N2C(=O)CN(S(C)(=O)=O)CC2(C)C(=O)NC2CCCC2)c1 (configuration not stated)	none (no result: DRD3 antagonist, uPA generation)
O=C(CSc1nc2c(c(=O)[nH]1)CCCC2)Nc1ccc(Br)cc1	none (no result: DRD3 antagonist, uPA generation)
CC(=O)[C@H](CC(C)C)NC(=O)[C@@H](CC(C)C)NC(=O)[C@H](CC(C)C)NC(=O)OCc1ccccc1	RGS4 inhibitor 8.44µM (no result: D3 ag, DRD3 antagonist, uPA generation)
CCOC(=O)C1CCCN(CCC(=O)Nc2ccc3c(c2)CCC3)C1 (configuration not stated)	DRD3 antagonist -55.7
CCCNC(=O)c1cc(C2CCCCN2C(=O)CCCc2ccccc2)on1 (configuration not stated)	none (no result: RGS4 inhibitor, uPA generation)
CCOc1ccc(C(=O)NCCN2CCCC2)cc1	DRD3 antagonist -58
COc1ccc(CCNC(=O)CCCn2nc(C)c3sc4ccccc4c3c2=O)cc1OC	none (no result: DRD3 antagonist, uPA generation)
CSc1ncc(C(=O)NCc2ccc(Cl)cc2)c(C(F)(F)F)n1	none (no result: DRD3 antagonist, uPA generation)
CC(C)Nc1nc(-c2ccccc2F)c2sc(-c3ccccc3)cc2n1	none (no result: RGS4 inhibitor, uPA generation)
C/C=C1\[C@H]2C=C(C)C[C@]1(N)c1ccc(=O)[nH]c1C2	none (no result: RGS4 inhibitor, DRD3 antagonist, uPA generation)
CCN1CCCC(NC(=O)c2cc([N+](=O)[O-])ccc2OC)C1 (configuration not stated)	DRD3 antagonist -59.6
Cc1ccc(C2CC(=O)N(Cc3ccccc3F)c3c2c(C)nn3-c2nc(C)cc(C)n2)cc1 (configuration not stated)	none (no result: DRD3 antagonist, uPA generation)
COC(=O)/C=C/C(=O)N1CCN(c2ccccc2)CC1	none
CCC(=O)N1CCc2cc(S(=O)(=O)NC(C(=O)NCc3ccc(OC)cc3)C(C)C)ccc21 (configuration not stated)	none (no result: DRD3 antagonist, uPA generation)
CCc1sc(Nc2ccc(Cl)cc2)nc1-c1cc2cccc(OC)c2oc1=O	none (no result: DRD3 antagonist, uPA generation)
CO/N=C/c1ccc(N2CCN(C(=O)c3cccc(C(F)(F)F)c3)CC2)c([N+](=O)[O-])c1	D3 ag 52.5 (no result: uPA generation)
CC(=O)Nc1cc[n+](C(C)C(=O)c2ccc(Cl)cc2)cc1 (configuration not stated)	DRD3 antagonist -87
Cc1ccc(OCCC(=O)OCC(=O)Nc2ccc(Cl)cn2)cc1	none
Cn1c(=O)[nH]c(=O)c2c1nc(Br)n2CCSc1nc2ccccc2o1	DRD3 antagonist -69.5 (no result: uPA generation)
Cc1ccc(N=Nc2ccc(O)c3ncccc23)cc1	DRD3 antagonist -118
Cc1ccc(Cn2c(C(=O)O)c(CNCc3cccs3)c3ccc(C)cc32)cc1	none (no result: DRD3 antagonist, uPA generation)
O=C(NCCN1CCCCC1)Nc1cccc(Cl)c1Cl	DRD3 antagonist inconclusive
Cc1ccc(C)c(N2CCN(C(=O)Cn3ncc4c(=O)oc5ccccc5c43)CC2)c1	none (no result: DRD3 antagonist, uPA generation)
CCOc1ccc(S(=O)(=O)N2CCOCC2)cc1NC(=O)CSCc1ccc(C)cc1	uPA generation 2.5µM
C=CCNc1nc(NCCOc2ccccc2Cl)c2sc(-c3ccccc3)cc2n1	DRD3 antagonist -67 (no result: RGS4 inhibitor, uPA generation)
Cc1cccc(NC(=O)c2ccc(Cn3nc(N4CCN(c5ccccc5)CC4)ccc3=O)o2)c1C	none (no result: DRD3 antagonist, uPA generation)
O=C(CCCn1c(=S)[nH]c2cc3c(cc2c1=O)OCO3)N1CCN(c2ccc(F)cc2)CC1	D3 ag 36 (no result: uPA generation)
O=C1c2ccccc2C(=O)N1CCc1c(-c2[nH]c3ccccc3c2CCN2C(=O)c3ccccc3C2=O)[nH]c2ccccc12	none
CCN(CC)CCn1c(NCc2cccc(OC)c2)nc2ccccc21	DRD3 antagonist -86
COc1ccccc1NC(=O)c1cc2ccccc2o/c1=N\O	RGS4 inhibitor inconclusive
O=C1c2sc3nc4ccccc4n3c2C(=O)N1c1ccccc1Cl	DRD3 antagonist -86.6
O=C(c1ccc2c(c1)OCO2)C1CCCN(Cc2ccccc2OC(F)F)C1 (configuration not stated)	DRD3 antagonist -63
CCC1CCc2c(sc(NC(=O)c3cccnc3)c2C(N)=O)C1 (configuration not stated)	none
COc1ccc(OC)c(NC(=O)Cn2cc(S(=O)(=O)c3ccccc3)c(=O)c3cc(C)ccc32)c1	none (no result: DRD3 antagonist, uPA generation)
O=C(c1ccc2c(=O)n(-c3ccccc3)c(=O)[nH]c2c1)N1CCN(Cc2cccs2)CC1	none (no result: D3 ag, DRD3 antagonist, uPA generation)
O=C(Nc1ccc(C(=O)NCCCN2CCN(c3ccccc3)CC2)cc1)C1=CSCCO1	DRD3 antagonist -73
O=C(COc1ccc2cc(Br)ccc2c1)N1CCCC1	none
Cc1ccccc1OCCCN1CCCC1	DRD3 antagonist -59.8 (no result: uPA generation)
CCOc1cc(/C=C2\N=C(SCC)SC2=O)cc([N+](=O)[O-])c1OC(C)=O	DRD3 antagonist -97
Cc1ccc2nc(Nc3cccc(C(F)(F)F)c3)c3nnnn3c2c1	none (no result: DRD3 antagonist, uPA generation)
Cc1ccccc1NC(=O)/C=C/c1cccs1	none
Cc1ccc(SCCN2CCN(Cc3ccccc3)CC2)cc1	DRD3 antagonist inconclusive
COc1ccc(NC(=O)N2CCc3c([nH]c4ccc(OC)cc34)C2c2ccc(OC)cc2)cc1 (configuration not stated)	none (no result: DRD3 antagonist, uPA generation)
CC(CCc1ccc(O)cc1)NCC(O)c1ccc(O)cc1 (configuration not stated)	D3 ag 58.6 (no result: RGS4 inhibitor, DRD3 antagonist, uPA generation)
Cc1ccc(OCc2nnn(CC(=O)NS(=O)(=O)c3c(C)noc3C)c2-c2ccccc2)cc1	DRD3 antagonist inconclusive (no result: RGS4 inhibitor, uPA generation)
Cc1ccccc1COn1nnc2ccc(S(=O)(=O)N3CCOCC3)cc21	DRD3 antagonist -51
Cc1ccc(C(=O)CN2CCN(c3ccccn3)CC2)c(C)c1	D3 ag 48
CC(C)c1ccc(NC(=O)CCNS(=O)(=O)c2ccc3c(c2)oc(=O)n3C)cc1	none (no result: DRD3 antagonist, uPA generation)
O=C(CSc1nnc(-c2cccs2)n1-c1ccccc1)N1CCCc2ccccc21	none (no result: uPA generation)
O=C(C[n+]1cccc(CNC(=O)c2ccc(OC(F)F)cc2)c1)Nc1cccc(C(F)(F)F)c1	DRD3 antagonist -51
O=C(Oc1ccc(Cl)c2cccnc12)c1cccnc1	DRD3 antagonist -70.0

Screens: PubChem BioAssay, National Center for Advancing Translational Sciences (NCATS)
